Assay outcomes as filed in PubChem BioAssay.
UBC13 polyUb = UBC13 polyubiquitin chain formation inhibitors, primary screen, biochemical, TR-FRET, uHTS; inhibition, % at 20 µM; 330,000 compounds, 0.47% hits; in the data active means inhibition above about 45%, passing the limit was not always enough
Target sequence (P61088 whole entry, looked up): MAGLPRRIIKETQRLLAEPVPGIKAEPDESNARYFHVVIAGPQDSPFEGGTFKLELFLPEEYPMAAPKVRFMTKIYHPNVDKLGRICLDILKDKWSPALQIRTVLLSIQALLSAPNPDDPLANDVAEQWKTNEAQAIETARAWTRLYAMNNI
dFosB act = activators of delta FosB homodimer, primary screen, biochemical, fluorescence polarization, TAMRA-CDK5 oligo, single point; Protein FosB (Mus musculus), P13346; purified delta FosB; percent of positive-control signal above neutral wells; activation, % at 25 µM; 340,000 compounds, 0.99% hits; AID 493131, 2011;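 active means mean activation above about 17%, with every replicate also reaching it, limit read from the data, passing the limit was not always enough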
GRIN3A LBD mod = binders of NR3A ligand-binding domain, primary screen, biophysical, differential scanning fluorimetry, uHTS. Glutamate receptor ionotropic, NMDA 3A (GRIN3A) ligand-binding domain. NR3A LBD differential scanning fluorimetry, Tm shift; 0% = protein alone, 100% = glycine-bound protein. Tm shift relative to glycine control, % at 25 µM. 340,000 compounds, 2.5% hits. AID 1259313, 2017;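 active means melting temperature shift of at least 10% of the positive control shift, at one fixed dose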
NALP1 yeast inh = NALP1 inflammasome inhibitors in reconstituted yeast, colorimetric, S. cerevisiae, triplicate retest; inhibition, % at 10 µM; S. cerevisiae NALP1/ASC/caspase-1 growth, X-gal OD620, 72 h; 280,000 compounds, 0.61% hits; AID 2071, 2009; in the data active means inhibition mostly above about 24%, no sharp cut-off; inactive means mostly below about 32%
Yeast superoxide = reduction of superoxide in aged yeast, primary screen, HTS; superoxide response (% of plate mean), % at 10 µM; S. cerevisiae aged cells, superoxide DHE fluorescence; stronger effect = lower value; 330,000 compounds, 0.18% hits;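 active means superoxide response under a set limit, about three screen SD below normal, cut at about 65% in these data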;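 further: yeast aged for seven days with compound at 30 °C before DHE staining; 100% = average MFI of all compound-treated wells on the plate with controls excluded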
Active calls of the source: *; u = inconclusive; x = no result given. Compounds with a hit are over-represented: about 4.3% of the library has one in this group of screens.

SMILES	UBC13 polyUb	dFosB act	GRIN3A LBD mod	NALP1 yeast inh	Yeast superoxide
CC(OC(=O)CNC(=O)c1ccc2ccccc2c1)C(=O)NC1CCCCC1C (stereo unspecified)	1	-9	0	-17	118
CC(C)c1ccccc1NC(=O)COC(=O)c1cc(=O)[nH]c(=O)[nH]1	2	-2	1	10	114
Cc1nnc(NC(=O)CSc2nnc3c(n2)[nH]c2ccc(Br)cc23)s1	-11	153*	4	8	106
CCOc1cc(/C=C2\C(=O)N(c3nc(-c4ccc(Br)cc4)cs3)N=C2c2ccccc2)ccc1O	-14	2	16*	8	107
NC(=O)CC(NC(=O)Cc1cccc2ccccc12)c1ccc(NCCc2ccc(F)cc2)c([N+](=O)[O-])c1 (stereo unspecified)	-28	-2	-5	x	101
O=C(Nc1ccc(Cl)c(Cl)c1)OCc1cnc(Cl)s1	-8	0	12*	16	104
CSC(=Nc1ccccc1)N=C(SCc1ccccc1)N(C)C	x	-4	11*	x	x
Cc1ccc(-n2c3c(c(=O)[nH]c2=S)C(C(F)(F)F)(C(F)(F)F)NC(=O)N3)cc1	11	-5	4	41*	121
COc1cnc(-c2ccccn2)nc1Oc1ccccc1	-11	-9	0	21*	101
Cc1cc(OCc2cc(C(=O)N(C)C(C)c3ccccn3)no2)cc(C)c1Cl (stereo unspecified)	3	-18	-6	2	102
CC1=Nc2ccccc2/C1=C/c1sc(=O)n(CC(=O)N2CCCC2)c1O	-15	-4	-1	-14	114
COc1ccc(NC(=O)c2cc(-c3ccccc3)oc2C)cc1	11	1	18*	32	92
NS(=O)(=O)c1ccc(CNC(=O)c2cc(=O)c3cc(Cl)ccc3o2)cc1	4	10	1	-4	96
Cc1ccc(NC(=O)N2CCCC2)cc1Cl	1	-6	-2	38*	99
C=CCSc1nsc(NC(=O)Nc2ccc(F)cc2)n1	0	12	28*	52	116
O=c1oc(-c2ccccc2)nc2sc3c(c12)CCC3	4	-17	-1	21	146
CC(C)CCNC(=O)c1cn(C)c2ccc(S(=O)(=O)N3CCCC3)cc2c1=O	0	-4	1	-23	176
S=C(NNc1ccnc2cc(Cl)ccc12)Nc1ccccc1Cl	0	0	20*	21	103
COC(=O)CNC(=O)COC(=O)/C=C/c1ccccc1[N+](=O)[O-]	2	4	-2	21	97
Cc1cc(SCC(=O)Nc2ccccc2)n2ncc(-c3ccccc3)c2n1	10	15	32*	16	99
CCOc1ccccc1NC(=O)c1csc(C)c1C	5	-6	0	12	100
COc1ccc(OCCOC(=O)Nc2ccccc2)cc1	3	0	33*	16	100
COc1ccc(Oc2nc(C(F)(F)F)nc3ccccc23)cc1	5	-6	23*	26	91
CCOC(=O)CSc1ncc(-c2ccccc2)nn1	3	-8	37*	-13	88
Oc1ccc(-c2csc(Nc3ccccn3)n2)cc1	3	-6	31*	11	105
SMILES	UBC13 polyUb	dFosB act	GRIN3A LBD mod	NALP1 yeast inh	Yeast superoxide
Cc1cc(C)cc(NC(=O)COC(=O)c2cccc(S(=O)(=O)N3CCCCC3)c2)c1	3	2	-4	x	90
O=C(Cc1ccc(Cl)cc1)Nc1ccc(-c2nnc(-c3ccco3)o2)cc1	-5	u	13*	-4	104
CCOC(=O)c1c(NC(=O)CSc2nnnn2-c2ccccc2OCC)sc2c1CC(C)(C)NC2(C)C	13	-43	0	x	89
O=C(Nc1ccc2ccccc2c1)c1ccccc1O	0	-2	20*	16	98
CCCNC(=O)c1ccccc1NS(=O)(=O)c1ccc(OC)c(OC)c1	4	-5	1	-138	96
CN(C)C(=O)c1cccn1-c1ncc(C(F)(F)F)cc1Cl	-4	-2	-1	-22	98
